# Test system: CSNK2A1
# Details: concentration: 1 μM, replicates: in singlicate; n = 1
# 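Also: KINOMEscan kinase panel screen.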
row,SMILES,%Inh
1,Cc1ccc(C(=O)N2CC[C@@H](O)C2)cc1-n1c(C)cc(OCc2ccc(F)cc2F)c(Br)c1=O,0%
2,O=C(O)C(F)(F)F.O=C(O)C(F)(F)F.O=c1[nH]ccc2nc(N[C@@H]3CCCNC3)nc(Nc3ccc(S(=O)(=O)N4CCOCC4)cc3)c12 [GSK2177277],98.7%
3,COc1cc(Nc2nccc(-c3c(-c4cccc(NC(=O)c5c(F)cccc5F)c4)nn4ncccc34)n2)cc(OC)c1OC [GSK327238],0%
4,COc1cccc(C2=C(Nc3ccc(Cl)c(C(=O)O)c3)C(=O)NC2=O)c1 [SB-390769],0%
5,Cc1ccc(C(=O)Nc2ccc(Nc3ccnc4cc(-c5nccs5)ccc34)cc2O)cc1.Cl [GW494702],0%
6,CCn1c(-c2nonc2N)nc2c(C#CC(C)(C)O)nc(OC[C@H](N)c3ccccc3)cc21 [GSK943949],0%
7,COC(=O)Nc1nc2cc(Oc3ccc(NC(=O)Nc4cc(C(F)(F)F)ccc4F)cn3)ccc2[nH]1.Cl.Cl [GW681170],0%
8,Cl.Cl.NCC(NCc1ccc(-c2ccnc3[nH]ccc23)s1)c1ccccc1 (stereo not shown) [GSK1321565],39%
9,O=c1[nH]cc(-c2ccc(N3CCOCC3)cc2)c2sc(-c3cn[nH]c3)cc12 [GSK2276055],64%
10,c1ccc(-c2cnc3nccnn23)cc1 [AH20685],0%
11,COc1cc(Nc2nccc(-c3c(-c4cccc(NC(=O)c5c(F)cccc5F)c4)nn4ccccc34)n2)cc(OC)c1OC [GSK323521],2%

# Test system: CSNK2A2
# Details: concentration: 1 μM, replicates: in singlicate; n = 1
row,SMILES,%Inh
1,Cc1ccc(C)c(NC(=O)NC2CCN(c3ccnc(Nc4ccc(F)cc4)n3)C2)c1 (stereo not shown) [GSK1379720],0%
2,Cl.Cl.NCC(NC(=O)c1cc(-c2ccccc2)c(-c2ccnc3[nH]ccc23)s1)c1ccccc1 (stereo not shown) [GSK1321561],38%
3,CN(C)Cc1ccc(-c2ccc3c(Nc4ccc(Oc5ccccn5)cc4)ccnc3c2)o1 [GW567148],0%
4,COc1cccc(C(=O)Nc2cccc(Oc3ccc4nc(NC(=O)C5CC5)cn4n3)c2)c1,17%
5,CNC(=O)c1ccccc1Nc1nc(Nc2ccc(N3CCOCC3)cc2)ncc1Cl.Cl [GSK1576028],99.9%
6,C[C@@H]1CC[C@@H](C(=O)Nc2ccccc2)CN1c1cc(-c2ccc3c(N)n[nH]c3c2)nc(N)n1 [GSK2286062],7%
7,Cn1cc(-c2ccc3c(c2)CCN3C(=O)Cc2cccc(Cl)c2)c2c(N)ncnc21 [GSK2606590],30%
8,FC(F)(F)c1ccc(/C=C/c2cncnc2Nc2ccc3[nH]c(Cc4ccccc4)nc3c2)cc1 [GW709199],0%
9,COc1cccc(NC(=O)NC2CCN(c3ccnc(Nc4cc(OC)c(OC)c(OC)c4)n3)C2)c1 (stereo not shown) [GSK1379763],7%
10,Fc1ccc(-c2ncn(C3CCNCC3)c2-c2ccnc(Oc3ccc(-c4ccccc4)cc3)n2)cc1 [SB-245391],7%
11,Oc1cc(Nc2ccnc3cc(I)ccc23)ccc1F [GW552771],0%
12,COC(=O)Nc1nc2ccc(Oc3ccc(NC(=O)Nc4cc(C(F)(F)F)ccc4F)cc3)cc2n1C.Cl [GW692089],1%
13,CC(=O)N1CCN(c2ccc(Nc3nccc(-c4sc(C(C)C)nc4-c4cccc(NS(=O)(=O)c5cccc(Cl)c5)c4)n3)cn2)CC1 [GSK1660437],0%
14,Cl.Cl.NCC(C(=O)Nc1cc(Br)c(-c2ccnc3[nH]ccc23)s1)c1ccccc1 (stereo not shown) [GSK1269851],73%
15,CC(C)(C)c1ccc2nccc(Nc3cccc(O)c3)c2c1 [GW856795],0%
16,NCCCC(NC(=O)c1cc(Br)c(-c2ccnc3[nH]ccc23)s1)c1ccccc1.O=C(O)C(F)(F)F.O=C(O)C(F)(F)F (stereo not shown) [GSK1287544],20%
17,Cl.c1ccc(-c2ccc3c(Nc4ccc5[nH]ncc5c4)ccnc3c2)nc1 [GW440137],8%
18,c1ccc(Oc2ccc(Nc3ccnc4cc(-c5ccc(CNCCN6CCOCC6)o5)ccc34)cc2)nc1 [GW567145],18%
19,O=C(Nc1cccc(Oc2ccc3nc(NC(=O)C4CC4)cn3n2)c1)c1ccccc1C(F)(F)F,0%
20,CC(C)c1nc(-c2cccc(NS(=O)(=O)c3c(F)cccc3F)c2F)c(-c2ccnc(Nc3ccc(N4CCOCC4)nc3)n2)s1 [GSK2008607],32%

# Source: PMC5540273 (PLoS ONE, 2017)
